Records with an inconclusive call do not appear. Some compounds were tested as several samples or in several runs, with calls that do not always agree. Activity calls are given as the source filed them. How the source made its calls, unless noted: active means hit-call score of the fitted dose curve at least 0.9, where 1 is the maximum; inactive means score below 0.9.
Legend:
[1] = ATG_NFI_CIS: Attagene CIS-FACTORIAL HepG2 Assay for human Nuclear Factor I (NFI) (AID 2282989); details: HepG2 cis-regulatory reporter, NFI response element transcription; actives raise or lower the signal
Summary of the method: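 Cells: human liver HepG2, transiently transfected with promoter-regulated reporter transcription units. Exposure 24 h. Detection: fluorescent RT-PCR products separated by capillary electrophoresis, normalised to DMSO negative control.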

[2] = target: Myc proto-oncogene protein (Homo sapiens) (UniProt P01106); experiment: ATG_Myc_CIS: Attagene CIS-FACTORIAL HepG2 Assay for human Myelocytomatosis (Myc) Proto-Oncogene Transcription Factor (AID 2282990); details: HepG2, Attagene cis-reporter transcription factor activity; actives raise or lower the signal
Myc proto-oncogene protein (Homo sapiens), sequence (P01106 whole entry, looked up): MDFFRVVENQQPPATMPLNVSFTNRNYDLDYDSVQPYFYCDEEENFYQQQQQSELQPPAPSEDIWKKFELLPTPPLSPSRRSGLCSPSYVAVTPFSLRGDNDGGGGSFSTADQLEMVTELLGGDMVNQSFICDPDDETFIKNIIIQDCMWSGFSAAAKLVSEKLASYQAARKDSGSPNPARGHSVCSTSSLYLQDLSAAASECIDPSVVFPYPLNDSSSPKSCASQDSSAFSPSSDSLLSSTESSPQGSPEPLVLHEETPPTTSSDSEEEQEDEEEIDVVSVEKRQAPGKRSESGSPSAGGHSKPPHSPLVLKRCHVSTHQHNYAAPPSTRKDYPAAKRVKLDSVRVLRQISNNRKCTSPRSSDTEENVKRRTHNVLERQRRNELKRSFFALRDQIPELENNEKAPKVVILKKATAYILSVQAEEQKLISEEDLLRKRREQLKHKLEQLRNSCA
Summary of the method: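 Multiplexed cis-reporter transcription in HepG2 cells after 24 h chemical treatment. Reporter mRNA measured by RT-PCR and capillary electrophoresis fluorescence; activity fitted bidirectionally against DMSO control.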

[3] = ATG_NRF2_ARE_CIS: Attagene CIS-FACTORIAL HepG2 Assay for human Nuclear Factor Erythroid 2 Related Factor 2 (NFR2) response to Antioxidant Response Elements (ARE) (AID 2282992); details: HepG2 Attagene ARE/NRF2 reporter, transcription factor activity; actives raise or lower the signal
Summary of the method: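 HepG2 cells transiently transfected with multiplexed cis-regulated reporter transcription units measure endogenous transcription factor activity. Reporter mRNA at 24 h is quantified by RT-PCR, fluorescent labelling and capillary electrophoresis, with bidirectional fitting relative to DMSO.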

[4] = ATG_Oct_MLP_CIS: Attagene CIS-FACTORIAL HepG2 Assay for human Octamer-Binding Transcription Factor (Oct) (AID 2282993); details: HepG2 Attagene cis-factorial Oct reporter, mRNA; actives raise or lower the signal
Summary of the method: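 HepG2, transient MRTU transfection, cis promoter elements; 24 h dosing; RT-PCR/CE fluorescence read-out of reporter mRNA; fit both directions vs DMSO.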

[5] = target: human Peroxisome Proliferator-activated Receptor alpha (PPARa), PPARA (gene 5465) (UniProt Q07869); experiment: ATG_PPARa_TRANS: Attagene TRANS-FACTORIAL HepG2 Assay for human Peroxisome Proliferator-activated Receptor alpha (PPARa) (AID 2283001; active means hit-call score of the fitted dose curve at least 0.9, where 1 is the maximum;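 on AC50: potency for gain of reporter signal over DMSO so agonist or activator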)
human Peroxisome Proliferator-activated Receptor alpha (PPARa), PPARA (gene 5465), sequence (Q07869 whole entry, looked up, the tested form may be a part): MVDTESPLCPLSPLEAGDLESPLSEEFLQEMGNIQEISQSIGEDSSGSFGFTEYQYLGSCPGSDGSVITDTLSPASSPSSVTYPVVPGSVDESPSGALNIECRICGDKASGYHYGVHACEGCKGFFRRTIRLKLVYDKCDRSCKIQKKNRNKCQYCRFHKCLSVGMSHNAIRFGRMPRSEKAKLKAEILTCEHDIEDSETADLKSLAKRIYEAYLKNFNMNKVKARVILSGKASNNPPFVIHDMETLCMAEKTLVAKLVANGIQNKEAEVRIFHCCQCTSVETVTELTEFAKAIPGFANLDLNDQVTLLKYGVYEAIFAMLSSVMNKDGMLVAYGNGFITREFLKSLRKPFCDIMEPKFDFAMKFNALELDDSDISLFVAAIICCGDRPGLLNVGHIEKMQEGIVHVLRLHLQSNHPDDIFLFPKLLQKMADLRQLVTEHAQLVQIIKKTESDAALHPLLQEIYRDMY
Summary of the method: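 HepG2 cells transiently transfected with multiplexed GAL4-UAS reporter units and chimeric NR-Gal4 constructs were dosed for 24 h. Reporter mRNA was measured by RT-PCR with fluorescent labelling and capillary electrophoresis; gain of signal fitted against DMSO.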

[6] = target: Cellular tumor antigen p53 (Homo sapiens) (UniProt P04637); experiment: ATG_p53_CIS: Attagene CIS-FACTORIAL HepG2 Assay for human p53 Transcription Factor (AID 2282994); details: HepG2 p53 cis-element reporter, Attagene mRNA; actives raise or lower the signal
Cellular tumor antigen p53 (Homo sapiens), sequence (P04637 whole entry, looked up): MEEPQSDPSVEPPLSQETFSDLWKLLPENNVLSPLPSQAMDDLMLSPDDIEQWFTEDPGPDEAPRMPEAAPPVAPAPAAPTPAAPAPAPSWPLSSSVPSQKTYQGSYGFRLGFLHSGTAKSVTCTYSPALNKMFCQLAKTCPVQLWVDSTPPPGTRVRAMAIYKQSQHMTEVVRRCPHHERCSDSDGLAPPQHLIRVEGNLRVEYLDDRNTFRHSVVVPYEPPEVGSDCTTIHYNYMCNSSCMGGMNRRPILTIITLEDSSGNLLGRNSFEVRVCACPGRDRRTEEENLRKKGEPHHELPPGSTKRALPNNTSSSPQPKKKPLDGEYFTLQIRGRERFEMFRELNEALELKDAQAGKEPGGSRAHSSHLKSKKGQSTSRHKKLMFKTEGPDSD
Summary of the method: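 HepG2 cells transiently transfected with multiplexed cis-regulated reporter transcription units read endogenous TF activity. After 24 h compound exposure, reporter mRNA was quantified by RT-PCR, fluorescent labelling, HpaI digestion and capillary electrophoresis; bidirectional fits versus DMSO baseline.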

[7] = BSK_3C_TissueFactor: BioMAP Diversity Plus: 3C Assay for Tissue Factor Biomarker Activity (AID 2282997); details: BioMAP 3C HUVEC, tissue factor biomarker readout; actives raise or lower the signal
Summary of the method: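 Endothelial monolayers (human umbilical vein, primary) are dosed, incubated 24 h, and assayed for Tissue Factor by ELISA; DMSO serves as negative control for bidirectional fitting.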

[8] = BSK_3C_uPAR: BioMAP Diversity Plus: 3C Assay for Urokinase-type plasminogen activator receptor (uPAR) Biomarker Activity (AID 2282998); details: BioMAP 3C HUVEC, uPAR biomarker ELISA; actives raise or lower the signal
Summary of the method: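 A multiplexed primary-cell system built on human umbilical vein endothelium was used, with chemical present for 24 h before reading. Cell-surface uPAR was detected by ELISA; signal change in either direction counted against DMSO.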

[9] = BSK_4H_Eotaxin3: BioMAP Diversity Plus: 4H Assay for Eotaxin 3 Biomarker Activity (AID 2283000); details: primary human endothelial cells (HUVEC); actives raise or lower the signal
Summary of the method: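 ELISA quantitation of CCL26 (Eotaxin-3) protein from chemically dosed human vascular endothelial cells at 24 h; increases and decreases both scored relative to DMSO-treated baseline.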

Measured: AC50

CCCc1ccc(OC)cc1
inactive: [1] | [2] | [3] | [4] | [5]

Cc1ccc(N/N=c2\c(=O)cc/c(=N/Nc3ccc(S(=O)(=O)O)cc3)c2=O)c(C)c1
inactive: [1] | [2] | [3] | [4] | [6] | [5]

Cc1ccc(C(C)(C)C)cc1
inactive: [1] | [2] | [3] | [4] | [6] | [5]

O=C(O)CCCCCCCCCC(=O)O
inactive: [1] | [2] | [3] | [4] | [6] | [5]

CC(=O)Oc1ccc(C)cc1
active: [3] 19.6 µM
inactive: [1] | [2] | [4] | [6] | [5]

Cc1ccc(C(C)c2ccc(C)c(C)c2)cc1C
active: [3] 37.5 µM | [4] 147 µM | [6] 41.9 µM
inactive: [1] | [2] | [5]

CCCCC(CC)COCC1CO1 (stereo unspecified)
active: [9] 3.97 µM
inactive: [1] | [2] | [3] | [4] | [7] | [8] | [9]

Nc1nc2ccccc2[nH]1
inactive: [1] | [2] | [3] | [4] | [6] | [5]

CCCCCCCCCCCCCCCC[n+]1ccccc1
inactive: [1] | [3] | [4] | [5]
active: [2] 20 µM | [6] 20.4 µM

NC(CO)(CO)CO
inactive: [1] | [2] | [3] | [4] | [6] | [5]

CCc1nccnc1C
inactive: [1] | [2] | [3] | [4] | [6] | [5]

CCCCCC/C=C/C=O
inactive: [1] | [2] | [4]
active: [3] 47.7 µM | [5] 66.3 µM

CC(=O)[C@@]1(O)CC[C@H]2[C@@H]3C[C@H](C)C4=CC(=O)C=C[C@]4(C)[C@@]3(F)[C@@H](O)C[C@@]21C
inactive: [1] | [2] | [3] | [4] | [6] | [5]

O=c1[nH]nc(-c2ccc([N+](=O)[O-])o2)o1
inactive: [1] | [2] | [4] | [6] | [5]
active: [3] 61.3 µM

CCN(CCC#N)c1ccc(N=Nc2c(Cl)cc([N+](=O)[O-])cc2Cl)cc1
inactive: [1] | [2] | [3] | [4] | [6] | [5]

[Cl][In]([Cl])[Cl]
active: [3] 17.6 µM
inactive: [1] | [2] | [4] | [6] | [5]

COc1ccc2nc(N)sc2c1
active: [3] 13.9 µM
inactive: [1] | [2] | [4] | [7] | [8] | [9] | [5]

Cc1cccc(OCCOc2cccc(C)c2)c1
inactive: [1] | [2] | [4] | [6] | [5]
active: [3] 26.7 µM

CCCCCCCCO[C@@H]1O[C@H](CO)[C@@H](O)[C@H](O)[C@H]1O
inactive: [1] | [2] | [3] | [4] | [6] | [5]

O=C1c2cccc(O)c2C(=O)c2c(O)cc(CO)cc21
inactive: [1] | [2] | [4] | [6] | [5]
active: [3] 6.09 µM

COC(=O)c1c(C)cc(O)c(C)c1O
inactive: [1] | [2] | [3] | [4] | [6] | [5]

COc1ccc([C@@H]2CC(=O)c3c(O)cc(O[C@@H]4O[C@H](CO[C@@H]5O[C@@H](C)[C@H](O)[C@@H](O)[C@H]5O)[C@@H](O)[C@H](O)[C@H]4O)cc3O2)cc1OC
inactive: [1] | [2] | [3] | [4] | [6] | [5]

CC1=NC(C)OC1C (stereo unspecified)
active: [3] 42.5 µM | [6] 167 µM
inactive: [1] | [2] | [4] | [5]

S=C(NC1CCCCC1)NC1CCCCC1
inactive: [1] | [2] | [3] | [4] | [7] | [8] | [9] | [5]

CC/C=C\C/C=C\C/C=C\CCCCCCCC(=O)O
active: [3] 48.2 µM | [5] 42.3 µM
inactive: [1] | [2] | [4]

CCCCCCCC/C=C\CCCCCCCC(=O)O
inactive: [1] | [2] | [4] | [6]
active: [3] 100 µM | [5] 21.8 µM

CCC(C)OC(=O)c1ccc(O)cc1 (stereo unspecified)
active: [3] 100 µM
inactive: [1] | [2] | [4] | [6] | [5]

Nc1cccc(C(F)(F)F)c1
inactive: [1] | [2] | [3] | [4] | [6] | [5]

C=C(C)C(=O)OCCO
inactive: [1] | [2] | [3] | [4] | [5]

C[Si](C)(C)O[Si](O)(O)O
inactive: [1] | [2] | [3] | [4] | [5]
